NadD inh = inhibitors of S. aureus NadD, primary screen, biochemical, colorimetric, uHTS. AID 602399, 2012. 360,000 compounds, 0.78% hits. purified NadD enzyme, colorimetric absorbance read-out. Nicotinate-nucleotide adenylyltransferase NadD (Staphylococcus aureus N315). inhibition, % at 20 µM; in the data active means inhibition above about 26%
B2AR ag = beta2AR agonists driving receptor internalization, primary screen, cell-based, FAP fluorogen, flow cytometry; Beta-2 adrenergic receptor (Homo sapiens), P07550; Am2.2-beta2AR cells; response, % (concentration not given with the values); 340,000 compounds, 0.43% hits;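 active means response above a set limit, near 3 SD of response in nonfluorescent compounds, cut at about 42% in these data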
Target sequence (P07550 whole entry, looked up): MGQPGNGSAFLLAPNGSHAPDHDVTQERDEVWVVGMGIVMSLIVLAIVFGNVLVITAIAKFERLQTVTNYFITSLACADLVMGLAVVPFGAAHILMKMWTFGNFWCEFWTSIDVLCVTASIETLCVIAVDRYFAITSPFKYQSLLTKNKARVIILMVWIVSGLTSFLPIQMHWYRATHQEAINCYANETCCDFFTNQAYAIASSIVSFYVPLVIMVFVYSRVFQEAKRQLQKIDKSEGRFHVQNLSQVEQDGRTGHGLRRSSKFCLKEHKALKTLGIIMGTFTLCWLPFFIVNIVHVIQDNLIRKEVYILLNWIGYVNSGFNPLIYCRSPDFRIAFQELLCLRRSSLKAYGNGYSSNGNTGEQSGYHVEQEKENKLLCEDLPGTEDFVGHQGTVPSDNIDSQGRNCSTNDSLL
Exocytosis inh = LAMP-1 surface exposure blockers, TALL-104 cells – cell-based, flow cytometry, MLPCN library, primary screen | TALL-104 LAMP-1 surface exposure; cells stimulated with thapsigargin and PMA | inhibition, % at 10 µM | 360,000 compounds, 0.66% hits;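 active means inhibition above about 55%, limit read from the data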
PP1 counter = PP1-alpha phosphatase inhibitors, primary screen, counter-screen for PP5 inhibitor project, biochemical, fluorescence, OMFP substrate, single point. purified PP1alpha. 320,000 compounds, 0.9% hits. inhibition, % at 6.7 µM. Serine/threonine-protein phosphatase PP1-alpha catalytic subunit (Homo sapiens), P62136;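 active means inhibition above the mean inhibition of all tested compounds plus 3 SD, computed separately for each screening campaign, cut at about 15% in these data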
GRK2 inh = compounds blocking aptamer binding on GRK2 – biochemical, human GRK2, bead flow cytometry, HTS, primary screen | FAM-aptamer displacement from GRK2 | inhibition of aptamer binding, % at 10 µM | 330,000 compounds, 0.59% hits;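 active means inhibition of aptamer binding above 40%, roughly 3 SD of noise, on plates passing a quality check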;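 further: median bead fluorescence of bound FAM aptamer so fluorescent compounds give negative values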
GRK2 CP1 = GRK2 aptamer-displacing inhibitors, retest, confirmation, biochemical, cherry pick 1, bead flow cytometry. shares compounds with GRK2 inh. bead-bound GRK2, FAM-aptamer displacement. aptamer displacement, % at 10 µM. 2,000 compounds, 4% hits;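 active means aptamer displacement above 40%, near three times the noise of non-fluorescent compounds, on plates passing quality checks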;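 further: negative values mostly reflect intrinsic compound fluorescence rather than true enhancement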
Aptamer quench = quenches fluorescent RNA aptamer, GRK2 hit artifact; shares compounds with GRK2 inh; Fluorescent RNA aptamer beads, quenching, flow cytometry; stronger effect = higher value; fluorescence change (kMESF span), kMESF (test concentration not listed); 110 tested, under 10 active; AID 504521;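 active means compounds whose bead fluorescence drops by more than 37 kMESF across the dose range, marking them as dye quenchers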
Aptamer quench SP = quenches fluorescent RNA aptamer, GRK2 hit artifact. fluorescence response (% of DMSO), % at 10 µM. shares compounds with GRK2 inh. 2,000 tested, under 10 active. Carboxyfluorescein RNA aptamer on beads, flow cytometry quenching; stronger effect = lower value. AID 504580;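 active means compounds that quench the bead-bound fluorescent RNA probe, cutting fluorescence to under half of the solvent control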;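 further: counterscreen run without GRK2 so only probe quenching by compound is measured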
A number is an active result; n = inactive; x = no result given. Shown are actives, neighbours in structure and some others; about 2.9% of the full set was active somewhere.

SMILES	NadD inh	B2AR ag	Exocytosis inh	PP1 counter	GRK2 inh	GRK2 CP1	Aptamer quench SP	others
O=C(NCC1CCCO1)C1CCCN1C(=O)Nc1ccc(Cl)c(Cl)c1 (centres undefined)	n	n	n	n	53.0	n	n
O=c1c2ccccc2sn1-c1ccc(F)cc1	n	n	n	n	n	x	x
COc1ccc(C2c3[nH]c4ccccc4c3C[C@H]3C(=O)N(C4CCN(Cc5ccccc5)CC4)CC(=O)N23)cc1OC (some centres undefined)	n	n	n	n	n	x	x
CC(C)C1Nc2ccc(S(N)(=O)=O)cc2C2C=CCC21 (centres undefined)	n	n	n	n	n	x	x
COCCCNC(=O)C[C@H]1C[C@H](C(=O)N2CCCCC2)[C@@]2(CCc3ccccc3)c3[nH]c4cc(-c5ccco5)ccc4c3CCN2C1=O	n	n	n	x	n	x	x
CC(C)[C@H](NS(=O)(=O)c1cccc(Cl)c1)C(=O)OCC(=O)NC(=O)CN1CCCC1=O	n	n	n	n	45	n	n
C=C(C)C(=O)Nc1cccc(C2=NOC3(C2)C[C@H](C(N)=O)N(C(=O)c2ccccc2)C3)c1 (some centres undefined)	n	n	n	n	48	n	n	Aptamer quench=n
O=C(COc1ccc(C2SCCS2)cc1)NNC(=O)C(Cl)Cl	n	n	n	n	46.0	n	n
NC(Cc1ccc(C(F)(F)F)cc1)c1csc(Nc2nncc3ccccc23)n1 (centres undefined)	n	x	n	x	x	x	x
O=C(N/N=C/c1cccc(O)c1)c1cc(-c2ccc3c(c2)OCO3)n[nH]1	n	n	n	n	n	x	x
O=S(=O)(c1ccc(Br)cc1Cl)N1CCN(CCO)CC1	n	n	n	n	n	x	x
COc1ccc(OC)c(C(=O)NC(CC(N)=O)c2ccc(N3CCN(c4ccccc4)CC3)c([N+](=O)[O-])c2)c1 (centres undefined)	n	n	n	n	n	x	x
CC1CCCC(NC(=O)COC(=O)c2cc(S(=O)(=O)N3CCOCC3)ccc2F)C1C (centres undefined)	n	n	n	n	60.0	n	n
COc1ccccc1N1CCN(/N=C(\C)c2ccccc2O)CC1	n	n	n	n	55	n	n
COc1ccc(Cc2c(-c3ccc(F)cc3)nc3cc(C)c(Br)c(C)n23)c(C)c1	n	x	n	x	x	x	x
COc1cccc(-n2c(SCC(=O)O)nnc2-c2cccnc2)c1	n	n	n	n	62	n	n
CC1(C)CC(=O)C=C(C(=O)N2CCCC(C(=O)c3cccc(C(F)(F)F)c3)C2)O1 (centres undefined)	n	n	n	n	n	x	x
O=C(COc1ccc(-c2ccccc2)cc1)N1CCN(S(=O)(=O)Cc2ccccc2)CC1	n	n	n	n	n	x	x
S=C(NCCc1ccccc1)N1CCc2ccccc2C1	n	n	n	n	95	n	n
COc1ccccc1NS(=O)(=O)c1cccc(C(=O)OCC(=O)NC2CC2)c1	n	n	n	n	59.0	n	n
COC(=O)CN1C(=O)C2(OCCCO2)c2cc(Br)ccc21	n	n	n	n	99	n	n
COc1cc(CO)ccc1OCC(=O)N1CCc2ccccc21	n	n	n	n	n	x	x

Bioassay records (PubChem BioAssay)
